Assay outcomes: PubChem, National Center for Advancing Translational Sciences (NCATS)
RORg inh = inhibitors of mouse ROR gamma transcriptional activity; Drosophila S2 Gal4-RORgamma UAS-luciferase reporter, 20 h; actives 5.4% (n = 310,000); Potency, µM (titrated, usually from 53.6 µM), for the others: top-dose activity change, negative = inhibition, most hits filed as inhibitors; P51450; note: potency is the fitted concentration of half-maximal effect; % is set by controls: 0 for no effect and ±100 for the full control effect; nearly all actives have a fitted effect of over 60% in size
Target sequence (P51450 whole entry, looked up, the tested form may be a part): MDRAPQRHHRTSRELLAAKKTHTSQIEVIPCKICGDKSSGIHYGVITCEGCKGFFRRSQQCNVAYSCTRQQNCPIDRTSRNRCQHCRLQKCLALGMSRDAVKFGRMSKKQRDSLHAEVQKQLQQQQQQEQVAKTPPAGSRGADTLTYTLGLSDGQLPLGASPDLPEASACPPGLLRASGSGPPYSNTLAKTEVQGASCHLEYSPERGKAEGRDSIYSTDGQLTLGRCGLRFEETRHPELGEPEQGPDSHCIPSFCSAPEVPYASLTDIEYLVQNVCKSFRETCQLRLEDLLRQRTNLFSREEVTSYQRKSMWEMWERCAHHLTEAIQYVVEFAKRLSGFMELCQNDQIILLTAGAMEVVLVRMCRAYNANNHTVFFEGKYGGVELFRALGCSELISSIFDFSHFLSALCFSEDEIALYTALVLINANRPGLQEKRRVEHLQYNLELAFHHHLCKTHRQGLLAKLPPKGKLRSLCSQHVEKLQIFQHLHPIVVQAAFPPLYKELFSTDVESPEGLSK
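Drosophila S2 cells stably expressing Gal4-DBD/mouse RORγ fusion under metallothionein promoter plus UAS-luciferase; compound 1 h, then 700 uM CuSO4 induction for 20 h at ambient temperature; inhibition read as reduced luminescence.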
p53 reactivation = mutant p53 re-activation in reporter cells | actives 0.063% (n = 320,000) | H1299 p53-A138V BP100-luciferase reporter, luminescence, 24 h | Potency, µM (series often up to 92.2 µM), for the others: top-dose activity change, positive = activation, most hits filed as activators | AID 504706; note: potency is the fitted concentration of half-maximal effect; % of control where 0% means no effect; nearly all actives have a fitted effect of over 45% in size
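p53-null H1299 cells stably carrying temperature-sensitive p53-A138V and a BP100-luciferase reporter were pinned with compounds (4-point, 1:5 series) and held 24 hrs at 37 deg C. Luminescence was read 10 min after detection reagent.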
Gal4-VP16 FLuc = counter-screen for ROR gamma inhibitors: Gal4-VP16 reporter; Drosophila S2 Gal4-VP16 UAS-luciferase, luminescence, 20 h; Potency, µM (doses to about 53.6 µM), for the others: at the top dose activity, negative = inhibition, hits mostly inhibitors; actives 3.5% (n = 310,000);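 note: Gal4-VP16 expression switched on by copper sulfate through the metallothionein promoter; potency is the fitted concentration of half-maximal effect; % is set by controls: 0 for no effect and ±100 for the full control effect; nearly all actives have a fitted effect of over 50% in size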
ELG1 repair inh = blocks ELG1-dependent DNA repair in HEK293T cells. HEK293T ELG1-luciferase reporter, luminescence, 16 h; DNA damage induced by 5-fluorouridine. Potency, µM (top dose mostly 46.1 µM), for inactives: at the highest dose activity change, negative = inhibition, actives largely listed as inhibitors. actives 2.3% (n = 330,000); note: potency is the fitted concentration of half-maximal effect; % is set by controls: 0 for no effect and ±100 for the full control effect; nearly all actives have a fitted effect of over 55% in size
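5-Fluorouridine DNA damage + compound/DMSO, 2,000 cells/well, 16 h, 37 °C/5% CO2. ONE-Glo, 30 min RT, luminescence. Readout = decrease in reporter signal.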
BRCA1 expr act = BRCA1 expression activation. MCF7-BRCA1-FFLuc reporter, luminescence, 48 h; response scale: scaled: vehicle 0%, 10 µM genistein 100%. Potency, µM (series often up to 46.1 µM), without a hit: at the highest dose activation, usual class: activators. actives 1.1% (n = 380,000). AID 624202; note: potency is the fitted concentration of half-maximal effect; nearly all actives have a fitted effect of over 80% in size
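Reporter cells (MCF7, BRCA1 promoter-firefly luciferase) received library compounds across a concentration series for 48 h. End-point luminescence was measured and concentration-effect curves derived after normalization.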
Giardia kill = Giardia lamblia killing | Giardia lamblia trophozoite viability | activity change, % at 7.66 µM, hits read low | actives 0.15% (n = 340,000) | AID 540267; in the data active = activity change below about -80%; inconclusive = between about -30% and that limit;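 note: parasites exposed to compound for two days anaerobically before the ATP read; % is set by controls: 0 for no effect and ±100 for the full control effect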
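Luminescent ATP signal served as the viability read-out, measured 15-30 min after adding ATP detection reagent to trophozoites that had been incubated with compounds for 48 hrs at 37 deg C anaerobically at 100 cells/well.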
* marks the source's active call; other numbers are inactive results. Hits are enriched below; roughly 7.6% of the tested compounds scored in any of these assays. Unless noted, calls come from the whole dose curve; as a rule, active = well fitted curve in the direction sought with a large enough effect; inconclusive = small, poorly fitted or top-dose-only effect, or another doubt; inactive = no such curve, though single readings can be large; an effect the other way counts as inactive or inconclusive.

For CCn1c(C)c(CCC(=O)O)c(=O)n2nc(-c3ccccc3OC)cc12 the results were RORg inh -4%, p53 reactivation 3%, Gal4-VP16 FLuc 5%, ELG1 repair inh 7%, BRCA1 expr act 0% and Giardia kill 0.
Screening CC/C=C1/N=C2C(=O)N(C)C(=O)N=C2N(C)N1 returned BRCA1 expr act 0% and Giardia kill -88*.
Screening Cc1ccccc1NC(=S)N1CCN(Cc2ccc3c(c2)OCO3)CC1 returned RORg inh inconclusive, p53 reactivation 9%, Gal4-VP16 FLuc inconclusive, ELG1 repair inh -10%, BRCA1 expr act -11% and Giardia kill 13.
`CNC(=S)N1N=C(c2ccc(OC)cc2)CC1c1ccc(N(C)C)cc1` (configuration not stated) gave RORg inh 13µM*, p53 reactivation 1%, Gal4-VP16 FLuc inconclusive, ELG1 repair inh -30%, BRCA1 expr act 23% and Giardia kill -4.
`O=[N+]([O-])c1ccc(O)c(/C=N/n2cnc3ccccc32)c1` gave RORg inh inconclusive, p53 reactivation 27%, Gal4-VP16 FLuc inconclusive, ELG1 repair inh 21µM*, BRCA1 expr act -26% and Giardia kill -26.
COc1ccc(-c2csc(NC(=O)c3cc(C)oc3C)n2)cc1OC was read as RORg inh 9%, p53 reactivation 3%, Gal4-VP16 FLuc 10%, ELG1 repair inh 18µM*, BRCA1 expr act 21% and Giardia kill -1.
Screening CCCn1c(C)cc(C(=O)CN2C(=O)c3cccc(N)c3C2=O)c1C returned RORg inh 35%, p53 reactivation inconclusive, Gal4-VP16 FLuc 16%, ELG1 repair inh inconclusive, BRCA1 expr act inconclusive and Giardia kill 9.
`COc1cccc(N=NC2C(=O)N(C(N)=S)N=C2C)c1` (configuration not stated) gave BRCA1 expr act inconclusive and Giardia kill 20.
Screening O=C(/C=C/c1ccc(S(=O)(=O)N2CCOCC2)cc1)Nc1ccc(F)c(F)c1F returned p53 reactivation -1%, ELG1 repair inh 21µM*, BRCA1 expr act -33% and Giardia kill -3.
COc1ccc2oc(C(=O)Nc3nccs3)c(C)c2c1 was read as p53 reactivation 18%, ELG1 repair inh inconclusive, BRCA1 expr act inconclusive and Giardia kill inconclusive.
Screening CC[C@@H](C)[C@H](NC(=O)OC(C)(C)C)c1nnc(S(=O)(=O)Cc2cc(C)ccc2C)o1 returned RORg inh inconclusive, p53 reactivation -27%, Gal4-VP16 FLuc inconclusive, ELG1 repair inh 10%, BRCA1 expr act -72% and Giardia kill 7.
Cc1ccccc1N=Nc1c(C)[nH]n(C(N)=S)c1=O was read as RORg inh 0.4µM*, p53 reactivation inconclusive, Gal4-VP16 FLuc 1µM*, ELG1 repair inh inconclusive, BRCA1 expr act 29% and Giardia kill -2.
CC(=O)c1cccc(NC(=S)N2CCC(Cc3ccccc3)CC2)c1 was read as RORg inh 14µM*, p53 reactivation 0%, Gal4-VP16 FLuc -71%, ELG1 repair inh -17%, BRCA1 expr act -4% and Giardia kill 4.
For Oc1ccccc1CNCc1ccccc1 the results were RORg inh -9%, p53 reactivation 1%, Gal4-VP16 FLuc 22%, ELG1 repair inh 11%, BRCA1 expr act 10% and Giardia kill -5.
CC1(C)CC2CC(C)(CN2C(=S)Nc2ccccc2F)C1 (configuration not stated) was read as RORg inh 4µM*, p53 reactivation -1%, Gal4-VP16 FLuc 2%, ELG1 repair inh 3%, BRCA1 expr act -4% and Giardia kill -18.
For Cc1ccc(OCC(=O)N/N=C\c2cn(Cc3ccccc3)c3ccccc23)cc1C the results were RORg inh 11µM*, p53 reactivation -1%, Gal4-VP16 FLuc inconclusive, ELG1 repair inh -14%, BRCA1 expr act -67% and Giardia kill -9.
`CCc1nn2c(=O)cc(COc3cccc(NC(=O)c4ccco4)c3)nc2s1` gave RORg inh 36%, p53 reactivation -3%, Gal4-VP16 FLuc -5%, ELG1 repair inh -2%, BRCA1 expr act 9% and Giardia kill 6.
`Cc1ccc([C@H]2N[C@]3(CCCN(Cc4cccn4C)C3=O)[C@H]3C(=O)N(Cc4ccccc4)C(=O)[C@@H]23)cc1` gave BRCA1 expr act 10%.
`O=C(Nc1ccc(Nc2ccccc2)cc1)c1ccc(Br)o1` gave RORg inh inconclusive, p53 reactivation 32µM*, Gal4-VP16 FLuc -5%, ELG1 repair inh inconclusive, BRCA1 expr act inconclusive and Giardia kill -22.
Screening CCCn1nc(C(=O)Nc2nc(-c3ccccn3)cs2)c2ccccc2c1=O returned p53 reactivation 11%, ELG1 repair inh 7.3µM*, BRCA1 expr act -54% and Giardia kill -23.
`Nc1cccc(-c2nc3ccc(C(=O)c4ccccc4)cc3[nH]2)c1` gave RORg inh -22%, p53 reactivation inconclusive, Gal4-VP16 FLuc -19%, ELG1 repair inh inconclusive, BRCA1 expr act 53% and Giardia kill -29.
CCCc1sc(N/N=C/c2ccccn2)nc1-c1ccc(Br)cc1 was read as RORg inh 1.6µM*, p53 reactivation inconclusive, Gal4-VP16 FLuc 1.4µM*, ELG1 repair inh inconclusive, BRCA1 expr act -97% and Giardia kill 14.
Screening CC(C)(C)c1cc(C(=O)N2CCc3ccccc3C2)ccn1 returned RORg inh 33%, p53 reactivation -3%, Gal4-VP16 FLuc 17%, ELG1 repair inh 13%, BRCA1 expr act 6% and Giardia kill -5.
Screening S=C(NCc1ccccn1)Nc1cccc(Cl)c1 returned RORg inh 6.3µM*, p53 reactivation 2%, Gal4-VP16 FLuc 13µM*, ELG1 repair inh 0%, BRCA1 expr act 33% and Giardia kill -10.
Cc1ccc(Cn2c(=N)n(CC(=O)c3ccc([N+](=O)[O-])cc3)c3ccccc32)cc1 was read as RORg inh inconclusive, p53 reactivation 16%, Gal4-VP16 FLuc -16%, ELG1 repair inh -15%, BRCA1 expr act -83% and Giardia kill -10.
Screening CCN1C(=S)N[C@@H](c2ccccc2)C(C(=O)OC)=C1C returned RORg inh 3.2µM*, p53 reactivation 6%, Gal4-VP16 FLuc inconclusive, ELG1 repair inh inconclusive, BRCA1 expr act -5% and Giardia kill 1.
